# A selection: hits, their analogues and other compounds. The true share with any hit is near 13%.
# Lmaj promast: Leishmania major promastigote growth inhibition | AID 1063 | actives 9% (n = 200,000) | Leishmania major promastigotes, resazurin fluorescence viability | inhibition, % at 10 µM; in the data active = inhibition above about 50%;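 note: promastigotes grown with compound for 44 hours at 28 °C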
# WT yeast gro inh: growth inhibition of WT yeast, mitochondrial fusion screen; mitochondrial fusion phenotypic screen, WT strain; inhibition, % at 10 µM; actives 2.1% (n = 190,000); AID 1362; in the data active = inhibition above about 58%; tested in S. cerevisiae
# CHOP inh: CHOP inhibition in unfolded protein response; CHO-K1 CHOP-promoter luciferase, tunicamycin-induced, 15-18 h; inhibition, % at 10 µM; actives 3.8% (n = 220,000);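 active = compounds that reduced the stress-induced luciferase reporter signal by more than about 70% of percent inhibition, limit read from the data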
# RAM inhibit: yeast RAM network inhibition; S. cerevisiae dse1pr::URA3 reporter, 5-FOA growth OD615, 2 d; analog-sensitive cbk1-as2 kinase mutant strain; inhibition, % at 50 µM; actives 1.8% (n = 190,000); AID 868;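 active = inhibition above a set limit, 3 SD over mean compound inhibition, cut at about 8.4% in these data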;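 note: inhibition rescues growth on 5-FOA so higher OD means more RAM inhibition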
# Hits are given with their value; i = inactive; nt = not tested or not shown.
SMILES,Lmaj promast,WT yeast gro inh,CHOP inh,RAM inhibit
O=C(CSc1nnc(-c2ccc(Br)cc2)o1)Nc1cccc2ccccc12,i,i,70,i
CCc1ccc(Cn2nnc(C(=O)Nc3cccc(C)c3)c2N)cc1,i,i,71.2,i
O=S(=O)(NC1CCCCC1Oc1ccccc1)c1ccccc1 (centres undefined),i,i,i,i
COc1cc(OC)cc(C(=O)N[C@H](C(=O)Nc2nnc(C3CC3)s2)C(C)C)c1,i,i,i,i
Cc1cccc(C)c1NC(=O)c1cccc2c1-c1ccccc1C2=O,i,i,78.4,i
CC(OC(=O)Cc1c(F)cccc1Cl)C(=O)NCCC1=CCCCC1 (centres undefined),52,i,i,i
COc1ccc(Cc2nc3ccc(S(=O)(=O)N4CCOCC4)cc3[nH]2)cc1,i,79,i,i
CC(C)NC(=O)C1CCN(C2CCN(Cc3ccc4cccc(F)c4n3)CC2)CC1,73,i,i,i
COc1ccc(OC)c(CN2CCC(C(=O)N3CCN(c4ccccc4F)CC3)CC2)c1,i,i,i,i
CCN(CC)C(=S)Nc1ccc(Cl)c(Cl)c1,62,i,i,i
C=CCNC(=O)/C(C#N)=C/c1ccc2c(c1)OCCO2,i,i,i,i
COCCN1CCC(CNCc2cn[nH]c2-c2ccc(C)c(C)c2)C1 (centres undefined),i,i,i,i
N#Cc1ccsc1NC(=O)CN1CCOCC1,nt,nt,i,nt
CCC1CCCCN1S(=O)(=O)c1ccc(C(=O)Nc2nnc(-c3cccs3)o2)cc1 (centres undefined),99,i,nt,i
CCOC(=O)c1ccc(NC(=O)C2CCCN(S(=O)(=O)c3ccc(F)cc3)C2)cc1 (centres undefined),59,i,i,i
O=S1(=O)N=C(N(CCO)/N=C/C=C/c2ccccc2)c2ccccc21,53,i,i,i
CCCc1nc(NCc2ccncc2)c2nnn(Cc3ccccc3F)c2n1,57,i,i,i
Cc1ccc(S(=O)(=O)c2cnc(-c3ccccc3)nc2N2CCN(C)CC2)cc1,i,i,i,i
Cc1nn(C)c(C)c1S(=O)(=O)N(CC(=O)Nc1ccc2c(c1)OCO2)c1ccc(C(C)C)cc1,50,i,i,i
Cc1cc(NC(=O)Cn2nnc3sc4c(c3c2=O)CCC(C(C)(C)C)C4)no1 (centres undefined),i,i,81,i
Cc1c(Cl)cccc1NC(=O)CNC(=O)c1ccccc1F,i,i,i,i
CCOc1cc(S(=O)(=O)n2nc(C)cc2C)ccc1Br,i,i,i,i
O=C/C(=C\Nc1ccc(C(=O)N2CCOCC2)cc1)c1nc2ccccc2o1,i,i,i,i
CN1C(=S)SC(C)(C)C1(C)NO (centres undefined),i,65,i,i
O=C(N/N=C/c1ccc(-c2ccccc2[N+](=O)[O-])o1)c1cncc(Br)c1,97.6,i,i,i
SMILES,Lmaj promast,WT yeast gro inh,CHOP inh,RAM inhibit
Cc1noc2ncnc(N3CCN(c4cccc(Cl)c4)CC3)c12,i,61,i,i
Oc1ccccc1N=Cc1sc2ccccc2c1Cl,57,i,i,i
O=C(NC12CC3CC(CC(C3)C1)C2)c1ccccc1O,50,i,77,i
C=CCOc1ccc(/C=C2\C(=N)N3N=C(S(=O)(=O)CC)SC3=NC2=O)cc1OC,i,i,i,9.6
CC(C)=CCC/C(C)=C/COc1ccc2ccc(=O)oc2c1,i,61,i,i
COc1cc(/C=C(/C(=O)c2cccs2)c2nc3ccccc3[nH]2)ccc1O,100,i,i,i
COc1cc(CN(C2CCCCC2)S(=O)(=O)c2ccc(S(=O)(=O)N(C)C3CCCCC3)cc2)cc(OC)c1OC,93,i,i,i
COc1ccc(-c2cn3cccnc3n2)cc1NC(=O)CC(C)C,i,i,i,i
Cc1cc(C)nc(NS(=O)(=O)c2ccc(N/C=C/C(=O)c3ccc(Cl)c(Cl)c3)cc2)n1,i,i,80.3,i
CN(CC(=O)Nc1ccccc1Br)Cc1nc2ccccc2c(=O)[nH]1,i,i,i,i
O=C(O)c1ccccc1C(=O)NCC(O)COc1ccc(Cl)cc1 (centres undefined),nt,nt,i,nt
O=S(=O)(c1ccc(F)cc1)N1CCN(c2ccc(-c3ccccc3)nn2)CC1,i,i,i,i
O=C(Nc1ccc(S(=O)(=O)N2CCCCC2)cc1)C1CCCN(C(=O)c2ccc(Cl)cc2)C1 (centres undefined),56,i,i,i
COc1ccccc1CNC(=O)CN(C)S(=O)(=O)c1cccc2cccnc12,nt,nt,i,nt
OC(COc1ccc2c(c1)CCC2)CN1CCN(c2ccccc2F)CC1 (centres undefined),74,i,i,i
COCC(=O)Nc1ccccc1-c1ccccc1,i,i,i,i
CC1(C)CC2CC(C)(CN2C(=O)c2ccc([N+](=O)[O-])cc2[N+](=O)[O-])C1 (centres undefined),52,i,i,i
Cc1ccc(NC(=O)COC(=O)C2(c3ccc(Cl)cc3)CCCC2)cc1,i,i,i,i
CC(OC(=O)c1oc2ccccc2c1COc1ccccc1)C(=O)NC(N)=O (centres undefined),i,i,i,i
CCCN1Cc2cccc(C(=O)Nc3ccc4c(c3)OCCO4)c2C1=O,68.8,i,77.7,i
CCc1ccc(N2C(=O)c3sc4nnc(-c5ccccc5)c(=O)n4c3C2=O)cc1,i,nt,71,i
COc1ccc(C2C(C(=O)Nc3ccc(OC)c(OC)c3)c3ccccc3C(=O)N2C)cc1 (centres undefined),i,i,i,i
CCOC(=O)C1(Cc2cccc(OC)c2)CCN(Cc2ccccc2)CC1,i,i,i,i
CC1=C(OC(=O)c2ccccc2)C(C)(C)C(c2ccc(Br)cc2)OC1=O (centres undefined),i,66.0,91.5,i
Cc1[nH]nc2c1/C(=N\O)CCC2,i,i,i,i
SMILES,Lmaj promast,WT yeast gro inh,CHOP inh,RAM inhibit
Cc1ccc(NC(=O)c2cc(-n3cnnc3)ccc2Cl)cc1,i,i,i,i
CSCc1nnc(NC(=O)c2ccc(S(=O)(=O)N(C)C)cc2)o1,i,i,i,i
CC(C)(C)N=C1NN=C(c2cc3ccccc3o2)CS1,i,67,i,i
Cn1c(=NC(=O)C2=NNC(=O)CC2)sc2ccccc21,i,i,i,i
COc1c(C)cc(C(=O)C2CCCN(C(=O)c3cccc(F)c3)C2)cc1C (centres undefined),i,i,i,i
CCOC(=O)c1sc(-c2ccc(Cl)cc2)nc1O,nt,nt,i,nt
CCOc1ccc2oc(C(=O)NC3CC(C)(C)NC(C)(C)C3)c(C)c2c1,82,i,i,i
CCCOc1ccc(Cl)cc1CNc1ccccc1,i,i,i,i
CCCc1[nH]nc2c1C(C1CCCCC1)C(C#N)=C(N)O2 (centres undefined),93,i,i,i
Cc1ccc(C)c(N2C(=O)c3ccc(C(=O)OCC(=O)c4c(N)n(C)c(=O)n(C)c4=O)cc3C2=O)c1,51,i,i,i
O=S(=O)(NCCNc1ncc(C(F)(F)F)cc1Cl)C(F)(F)F,i,83,i,i

# Bioassay records as filed in PubChem BioAssay.
